# Measured values taken from PubChem BioAssay (NCATS).
# Unmarked numbers belong to inactive results. Inconclusive results are not listed. A call without a number means that no potency is given here. Calls of active or inactive are those of the source. Unless noted, calls come from the whole dose curve; as a rule, active = well fitted curve in the direction sought with a large enough effect; inconclusive = small, poorly fitted or top-dose-only effect, or another doubt; inactive = no such curve, though single readings can be large; an effect the other way counts as inactive or inconclusive.
# What was measured:
# [1] = molecular target: Hexokinase-4 (Homo sapiens) + Glucokinase regulatory protein (Homo sapiens) (UniProt P35557+Q14397); test: qHTS assay for inhibitors of recombinant human GCK-GKRP interaction: HTRF assay (AID 743207)
# Sequence of Hexokinase-4 (Homo sapiens) + Glucokinase regulatory protein (Homo sapiens) (P35557 whole entry, looked up): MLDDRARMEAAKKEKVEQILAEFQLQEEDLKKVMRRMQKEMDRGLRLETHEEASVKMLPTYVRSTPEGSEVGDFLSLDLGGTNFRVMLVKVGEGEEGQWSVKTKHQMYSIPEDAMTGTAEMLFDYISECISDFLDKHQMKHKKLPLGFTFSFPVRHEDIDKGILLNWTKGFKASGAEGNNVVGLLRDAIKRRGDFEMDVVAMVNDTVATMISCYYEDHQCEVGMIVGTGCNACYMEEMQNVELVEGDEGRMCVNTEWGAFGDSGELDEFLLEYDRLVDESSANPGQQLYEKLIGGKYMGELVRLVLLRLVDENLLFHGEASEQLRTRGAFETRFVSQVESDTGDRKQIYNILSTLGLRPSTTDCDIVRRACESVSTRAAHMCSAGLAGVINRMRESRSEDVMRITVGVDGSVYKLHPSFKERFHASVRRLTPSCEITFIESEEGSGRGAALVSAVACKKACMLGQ
# Sequence of Hexokinase-4 (Homo sapiens) + Glucokinase regulatory protein (Homo sapiens) (Q14397 whole entry, looked up): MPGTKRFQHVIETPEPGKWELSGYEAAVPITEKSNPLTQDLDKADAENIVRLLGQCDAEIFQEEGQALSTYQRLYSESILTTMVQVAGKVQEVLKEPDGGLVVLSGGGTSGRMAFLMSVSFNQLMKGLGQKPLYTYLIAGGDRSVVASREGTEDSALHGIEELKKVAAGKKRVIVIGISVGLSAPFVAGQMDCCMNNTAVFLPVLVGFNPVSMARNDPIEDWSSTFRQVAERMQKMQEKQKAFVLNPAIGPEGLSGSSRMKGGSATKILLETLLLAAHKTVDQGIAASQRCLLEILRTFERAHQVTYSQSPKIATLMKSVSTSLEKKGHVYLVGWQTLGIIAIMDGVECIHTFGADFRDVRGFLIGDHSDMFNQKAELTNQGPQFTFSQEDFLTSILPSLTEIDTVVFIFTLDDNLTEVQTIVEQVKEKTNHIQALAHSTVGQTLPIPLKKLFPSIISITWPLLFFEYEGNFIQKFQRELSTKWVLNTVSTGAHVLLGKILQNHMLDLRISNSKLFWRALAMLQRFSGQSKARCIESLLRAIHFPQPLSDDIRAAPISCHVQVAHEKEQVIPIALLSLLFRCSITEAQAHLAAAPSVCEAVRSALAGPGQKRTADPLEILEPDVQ
# Summary of the method: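 HTRF read-out (ex 320 nm; 615/665 nm emission) after 60 min RT equilibration of 5 nM GST-GCK, 5 nM FLAG-GKRP, 2 uM S6P, compound and anti-FLAG/anti-GST detection antibodies; signal normalized between DMSO wells with and without GCK.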
# [2] = qHTS Assay for Identifying Gametocytocidal Compounds (AID 743244); note: potency is the fitted concentration of half-maximal effect;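 for max response: actives lower the fluorescent signal which means gametocytes are killed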; conditions: P. falciparum 3D7 stage III-V gametocytes, alamarBlue, 72 h; max response: stronger effect = lower value
# Summary of the method: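 Late gametocytes (III–V), P. falciparum 3D7; 72 h drug, then 24 h alamarBlue; resazurin reduction read by fluorescence.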
# [3] = qHTS assay for measurement of the activity of small molecule inhibitors on Zika virus induced Caspase-3 activity in human iPSC derived neural progenitor cells (hNPCs) (AID 1224857); note: nearly all actives have a fitted effect of over 65% in size
# Summary of the method: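 Caspase-3/7 induction by a 6-hour ZIKV infection was quantified with a luminescent Caspase-Glo 3/7 reagent incubated 30 minutes at room temperature. Compounds were preincubated with hNPCs for 1 hour; inhibition was calculated against uninfected and infected control wells.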
# [4] = qHTS assay for measurement of the activity of small molecule inhibitors on Zika virus induced Caspase-3 activity in human astrocytoma cells (AID 1224859)
# Summary of the method: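 In SNB-19 cells plated at 250 cells/well and grown 16-20 h, compounds were applied 1 h before ZIKV (2 FFU/cell). Six hours later caspase-3/7 luminescence was recorded.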
# [5] = Natriuretic polypeptide receptor (hNpr1) antagonism - Pilot counterscreen GloSensor control cell line (AID 1347045; calls by dose curve; note: series mostly up to about 38 µM)
# Summary of the method: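 The SNP-driven cGMP luminescence signal (50 uM, 20 min, room temperature) was measured in GloSensor HEK293 control cells. Compounds were tested as a LOPAC titration series and preincubated for 30-50 min.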
# [6] = molecular target: Atrial natriuretic peptide receptor 1 (Homo sapiens) (UniProt P16066); test: Natriuretic polypeptide receptor (hNpr1) antagonism - Pilot screen (AID 1347049; calls by dose curve;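 note: HEK293 cells with hNpr1 and GloSensor cGMP luciferase stimulated by 0.1 nM hNppA; agonist-evoked cGMP luminescence read 20 min after hNppA addition; series mostly up to about 58 µM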)
# Sequence of Atrial natriuretic peptide receptor 1 (Homo sapiens) (P16066 whole entry, looked up): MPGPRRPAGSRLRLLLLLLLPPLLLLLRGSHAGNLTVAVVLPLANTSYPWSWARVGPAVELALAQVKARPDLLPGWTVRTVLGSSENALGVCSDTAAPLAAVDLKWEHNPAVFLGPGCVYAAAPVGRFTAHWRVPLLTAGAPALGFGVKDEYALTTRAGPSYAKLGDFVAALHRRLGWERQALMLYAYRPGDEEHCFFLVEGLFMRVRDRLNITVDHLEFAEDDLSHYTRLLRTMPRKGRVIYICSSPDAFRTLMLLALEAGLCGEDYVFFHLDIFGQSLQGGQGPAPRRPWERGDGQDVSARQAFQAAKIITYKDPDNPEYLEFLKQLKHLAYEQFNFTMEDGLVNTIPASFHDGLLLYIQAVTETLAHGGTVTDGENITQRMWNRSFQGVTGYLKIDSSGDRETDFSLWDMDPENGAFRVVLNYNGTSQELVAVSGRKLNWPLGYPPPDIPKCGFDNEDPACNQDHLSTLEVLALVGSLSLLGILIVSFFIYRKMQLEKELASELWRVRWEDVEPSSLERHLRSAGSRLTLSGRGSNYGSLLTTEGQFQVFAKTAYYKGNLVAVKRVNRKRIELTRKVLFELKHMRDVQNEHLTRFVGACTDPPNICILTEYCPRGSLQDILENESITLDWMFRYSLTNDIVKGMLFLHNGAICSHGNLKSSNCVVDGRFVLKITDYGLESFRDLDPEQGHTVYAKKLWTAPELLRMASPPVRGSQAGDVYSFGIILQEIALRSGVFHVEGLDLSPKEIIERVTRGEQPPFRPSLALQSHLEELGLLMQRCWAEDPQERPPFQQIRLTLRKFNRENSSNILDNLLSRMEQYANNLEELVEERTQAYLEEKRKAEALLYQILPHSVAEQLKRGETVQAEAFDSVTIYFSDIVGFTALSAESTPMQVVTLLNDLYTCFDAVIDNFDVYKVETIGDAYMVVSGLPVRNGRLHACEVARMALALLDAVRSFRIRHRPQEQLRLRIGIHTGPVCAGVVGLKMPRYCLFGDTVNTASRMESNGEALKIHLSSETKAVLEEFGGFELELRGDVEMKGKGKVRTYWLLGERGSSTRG
# Summary of the method: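 Cells expressing receptor plus cGMP biosensor are seeded and incubated overnight at 37C, then loaded with GloSensor reagent (2% final) at room temperature for 2 h. Library compounds go on for 30 min. A pre-read precedes agonist (hNppA, 0.1 nM final) and a 20-min readout.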
# [7] = molecular target: Atrial natriuretic peptide receptor 2 (Homo sapiens) (UniProt P20594); test: Natriuretic polypeptide receptor (hNpr2) antagonism - Pilot subtype selectivity assay (AID 1347050; calls by dose curve)
# Sequence of Atrial natriuretic peptide receptor 2 (Homo sapiens) (P20594 whole entry, looked up): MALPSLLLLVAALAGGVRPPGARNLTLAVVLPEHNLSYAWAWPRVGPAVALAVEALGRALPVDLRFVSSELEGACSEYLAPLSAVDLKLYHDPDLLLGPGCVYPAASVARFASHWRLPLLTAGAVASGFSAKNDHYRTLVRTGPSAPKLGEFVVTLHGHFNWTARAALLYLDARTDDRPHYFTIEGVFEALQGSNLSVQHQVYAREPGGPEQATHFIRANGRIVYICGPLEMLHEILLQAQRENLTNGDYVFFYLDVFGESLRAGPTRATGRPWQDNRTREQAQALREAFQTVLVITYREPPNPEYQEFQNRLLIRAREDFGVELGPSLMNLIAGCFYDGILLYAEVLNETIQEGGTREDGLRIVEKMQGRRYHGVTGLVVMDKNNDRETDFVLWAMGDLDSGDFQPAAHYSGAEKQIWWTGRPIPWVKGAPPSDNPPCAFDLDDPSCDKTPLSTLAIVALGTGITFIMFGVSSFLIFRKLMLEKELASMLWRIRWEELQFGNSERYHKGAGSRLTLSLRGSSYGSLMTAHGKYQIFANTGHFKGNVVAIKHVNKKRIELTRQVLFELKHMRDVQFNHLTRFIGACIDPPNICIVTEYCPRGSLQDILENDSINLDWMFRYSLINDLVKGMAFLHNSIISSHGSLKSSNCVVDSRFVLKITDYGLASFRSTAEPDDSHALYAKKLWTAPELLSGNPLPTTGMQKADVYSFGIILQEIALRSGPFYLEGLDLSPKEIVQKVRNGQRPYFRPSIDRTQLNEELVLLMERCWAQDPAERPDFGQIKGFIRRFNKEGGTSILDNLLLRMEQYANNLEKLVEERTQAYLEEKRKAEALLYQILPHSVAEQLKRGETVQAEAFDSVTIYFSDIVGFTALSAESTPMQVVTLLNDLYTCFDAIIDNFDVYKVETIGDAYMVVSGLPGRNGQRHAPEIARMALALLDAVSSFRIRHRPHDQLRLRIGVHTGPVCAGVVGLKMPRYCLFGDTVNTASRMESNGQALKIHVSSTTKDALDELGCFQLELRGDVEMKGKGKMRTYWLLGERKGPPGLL
# Summary of the method: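 Read-out: GloSensor luminescence (CCD imager), baseline vs post-stimulation. HEK293 cells expressing hNpr2; compounds pre-incubated 30-50 min at ambient temperature; hNppC 1 nM final, 20 min.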
# [8] = NS1 protein of Zika virus - qHTS assay to identify small molecule inhibitors in human HEK 293 cells (AID 1347053); note: series mostly up to about 46 µM; nearly all actives have a fitted effect of over 55% in size
# Summary of the method: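 TR-FRET signal from two anti-ZIKV NS1 antibodies quantified NS1 in HEK 293 cells 24 h after MR766 infection at MOI = 0.5; compounds were added 1 h before virus. Uninfected cells and infected cells defined the NS1 normalization range.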
Structure (SMILES),outcome [1],max response [2],Potency [3],outcome [4],Potency [5],Potency [6],Potency [7],outcome [8],Potency [2]
C[N+]1(C)CCN(c2ccccc2)CC1,inactive,-6.92%,inactive,inactive,inactive,inactive,inactive,inactive,–
CC(C)CC(NP(=O)(O)O[C@@H]1O[C@@H](C)[C@H](O)[C@@H](O)[C@H]1O)C(=O)NC(Cc1c[nH]c2ccccc12)C(=O)O (stereo partly drawn),–,–,inactive,–,–,–,–,–,–
CCCN(CCC)[C@H]1CCc2c(F)ccc(O)c2C1,–,–,inactive,inactive,inactive,inactive,inactive,inactive,–
C[N+](C)(C)CCOC(=O)CBr,inactive,20.4%,inactive,inactive,inactive,inactive,inactive,inactive,–
CCNC(=O)[C@H]1O[C@@H](n2cnc3c(N)ncnc32)[C@H](O)C1O (stereo partly drawn),–,–,inactive,–,–,–,–,–,–
CC1OC1P(=O)(O)O (stereo not drawn),–,–,inactive,–,–,–,–,–,–
C[N+]1(C)C2CCC1CC(OC(=O)c1c[nH]c3ccccc13)C2 (stereo not drawn),inactive,-2.89%,inactive,inactive,inactive,inactive,inactive,inactive,–
NC(=O)c1ccc(OCC(O)CN2CC=C(c3ccc(F)cc3)CC2)cc1 (stereo not drawn),inactive,–,inactive,inactive,inactive,inactive,inactive,inactive,–
CN1CCC(c2c[nH]c3ccc(O)cc23)CC1,inactive,11.9%,inactive,inactive,inactive,inactive,inactive,inactive,–
CC(N)c1cccc(Cl)c1Cl (stereo not drawn),–,–,inactive,inactive,inactive,inactive,inactive,inactive,–
COc1ccc(OC)c(C(O)C(C)N)c1 (stereo not drawn),inactive,11.7%,inactive,inactive,inactive,inactive,inactive,inactive,–
Cc1cc([C@@H]2CCCN2C)on1,inactive,–,inactive,inactive,inactive,inactive,inactive,inactive,–
O=C1CC[C@@]2(O)C3Cc4ccc(O)c5c4C2(CCN3CC2CC2)[C@H]1O5 (stereo partly drawn),inactive,16.9%,inactive,inactive,inactive,inactive,inactive,inactive,–
NCCCP(=O)(O)O,inactive,-9.88%,inactive,inactive,inactive,inactive,inactive,inactive,–
CCCC[N+]1(C)C2CC(OC(=O)[C@H](CO)c3ccccc3)CC1C1OC12 (stereo partly drawn),inactive,–,inactive,inactive,inactive,inactive,inactive,inactive,–
CCCN(CCC)C1CCc2cccc(O)c2C1 (stereo not drawn),inactive,13.2%,inactive,inactive,inactive,inactive,inactive,inactive,–
C[N+]1(C)CCC(OC(=O)C(c2ccccc2)c2ccccc2)CC1,–,–,inactive,–,–,–,–,–,–
Nc1ncnc2c1ncn2[C@@H]1O[C@H](COP(=O)(O)CP(=O)(O)OP(=O)(O)O)C(O)[C@H]1O (stereo partly drawn),–,–,inactive,–,–,–,–,–,–
CCN(CC)c1ncnc2c1ncn2[C@@H]1O[C@H](COP(=O)(O)OP(=O)(O)C(Br)(Br)P(=O)(O)O)[C@@H](O)[C@H]1O,–,–,inactive,–,–,–,–,–,–
COc1ccc2[nH]cc(CCN)c2c1,inactive,–,inactive,inactive,inactive,inactive,inactive,inactive,–
CP(=O)(O)C1=CCNCC1,inactive,6.19%,inactive,inactive,inactive,inactive,inactive,inactive,–
O=C1/C(=C/c2ccccc2)C[C@@]2(O)[C@H]3Cc4ccc(O)c5c4[C@@]2(CCN3CC2CC2)[C@H]1O5,–,–,inactive,–,–,–,–,–,–
CCN1C[C@@]2(COC)C3[C@@H](OC)C4[C@H]1C3([C@@H]1C[C@@]3(O)[C@H](OC(=O)c5ccccc5)[C@@H]1[C@]4(OC(C)=O)[C@@H](O)[C@@H]3OC)[C@H](OC)C[C@H]2O,–,–,inactive,–,–,–,–,–,–
CC(N)Cc1c[nH]c2ccc(OCc3cccs3)cc12 (stereo not drawn),inactive,–,inactive,inactive,inactive,inactive,inactive,inactive,1.41 µM (active)
c1ccc2c(N3CCNCC3)cccc2c1,inactive,–,inactive,inactive,inactive,inactive,inactive,inactive,–
COc1ccc2c(c1)C13CCCCC1C(C2)N(C)CC3 (stereo not drawn),inactive,–,inactive,inactive,inactive,inactive,inactive,inactive,–
CCCN(CCC)CCc1ccc(O)c(O)c1,inactive,12.9%,inactive,inactive,inactive,inactive,inactive,inactive,–
COc1ccc2c(c1O)-c1cccc3c1[C@@H](C2)N(C)CC3,inactive,27.6%,inactive,inactive,inactive,inactive,inactive,inactive,–
